Structures are written as SMILES. “And” between values parts separate entries of the source, which are not always exact repeats. Equal entries are not always repeated. ± gives the standard deviation of the averaged measurements.
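Note: TDF denotes transformed human dermal fibroblasts of mesenchymal origin.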

This assay relates to TDF. Nature of the assay: cell number relative to DMSO (% of DMSO); higher = more cells (less growth inhibition / toxicity). As to conditions: concentration: 10 µM; 24 h. The method, boiled down: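 For HCC1569 and TDF cells, compounds at 10 µM were applied for 24 h at 37 °C in triplicate in 384-well plates. Cells were fixed in 3.7% formaldehyde, stained for H1.0 and with DAPI, and imaged at ×10 over six fields per well. The endpoint, H1.0 nuclear intensity or cell number, is shown as percent of the plate control using the median of replicates. Positional effects were smoothed for HCC1569 only.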
`CSC(=S)NCc1c[nH]c2ccccc12` [Brassinin] returned a cell number of 90.8. For `CS(=N)(=O)CCC(N)C(=O)O` [L-Methionine sulfoximine], the cell number came to 94.

In turn, `CC(C)CC(NP(=O)([O-])OC1OC(C)C(O)C(O)C1O)C(=O)NC(Cc1c[nH]c2ccccc12)C(=O)[O-].[Na+].[Na+]` (centres undefined) [Phosphoramidon disodium] gave a cell number of 110. In the case of `O=[N+]([O-])c1cc(O)c(O)c([N+](=O)[O-])c1` [3,5-Dinitrocatechol], the cell number turned out to be 107.

For the molecule `CC(C)NCC(O)c1ccc(N)c(C#N)c1` (centres undefined) [Cimaterol], the cell number was found to be 108.

As to `NC(Cn1oc(=O)[nH]c1=O)C(=O)O` (centres undefined) [Quisqualic acid], the cell number came out at 94.9.

The molecule `NC(CCP(=O)(O)O)C(=O)O` (racemic) showed a cell number of 101.

`CCCCCCCCCCCCCCCCOCC(O)COP(=O)([O-])OCC[N+](C)(C)C` (centres undefined) displayed a cell number of 105. In turn, `CCC1CN2CCc3cc(OC)c(OC)cc3C2CC1CC1NCCc2cc(OC)c(OC)cc21.Cl.Cl` (centres undefined) gave a cell number of 27. As for `COC(=O)c1cc2c(cn1)[nH]c1ccccc12` [Methyl beta-carboline-3-carboxylate], the cell number was determined as 105. `CC1OC(OC2CC(O)C3(CO)C4C(O)CC5(C)C(C6=CC(=O)OC6)CCC5(O)C4CCC3(O)C2)C(O)C(O)C1O` (centres undefined) [Ouabain] yielded a cell number of 36.4. Turning to `CCCCCC=CCC=CCC=CCCCCCCC(=O)NCCO` [Anandamide (20:3,n-6)], the cell number is 97.4. Take `COc1cc(=O)oc(C=CC=CC=CC(C)=CC2(C)OC(C)C(C)(O)C2O)c1C` (centres undefined) [Citreoviridin]: the cell number stood at 38.6.

`COc1ccc2c(c[n+](C)c3c4cc5c(cc4ccc23)OCO5)c1OC.[Cl-]` [Chelerythrine Chloride] registered a cell number of 98.2. For `CC1(O)CC23CC(O)C4(O)C(CC(O)C4(C)C)C(C)(O)C2CCC1C3O` (centres undefined) [Grayanotoxin III], the cell number was determined as 102. `CC(C(O)CCC(C)(C)O)C1CCC2(O)C3=CC(=O)C4CC(O)C(O)CC4(C)C3CCC12C` (centres undefined) [Ecdysone] gave a cell number of 112. `CC12NC(Cc3ccccc31)c1ccccc12.O=C(O)C=CC(=O)O` (single isomer, unassigned; (+)) [(+)-MK-801 hydrogen maleate] came in with a cell number of 99. The molecule `Cl.Oc1ccc2c3c1OC1C(O)CCC4(O)C(C2)N(CC2CCC2)CCC314` (centres undefined) [Nalbuphine hydrochloride] registered a cell number of 104.

In turn, `CC(=O)OC1C2C(OC(=O)Cc3ccccc3)C(C)CC2(OC(C)=O)C(=O)C(C)=CC2C(CCC13CO3)C2(C)C` (centres undefined) [Euphorbiasteroid] returned a cell number of 106. As to `Cl.NCCc1ccc(O)cc1` [4-Hydroxyphenethylamine hydrochloride], the cell number came out at 100. `CC(N)c1cccc(Cl)c1Cl.Cl` (racemic): the cell number amounted to 94.2.

Turning to `COc1cc2c(c(OC)c1OC)-c1ccc(OC)c(=O)cc1C(NC(C)=O)CC2` (centres undefined) [Colchicine], the cell number stood at 9.12 ± 1.6. The result for `C=C1C(C)C2C(Cc3ccccc3)NC(=O)C23C(OC(C)=O)C=CC(C)(O)C(=O)C(C)CC=CC3C1O` (centres undefined) [Cytochalasin D] reads 45.1; that for `CC1=CC(=O)c2c(O)cccc2C1=O` [Plumbagin], 46.8; that for `CC=C(C)C(=O)OC1CCC2(C)C3CCC4C5(O)CC(O)C6(O)C(CN7CC(C)CCC7C6(C)O)C5(O)CC42OC13O` (centres undefined) [Cevadine], 99.4. For the molecule `COc1cccc(C2(O)CCCCC2CN(C)C)c1` (centres undefined) [Tramadol], the cell number was 97.7. For the molecule `CCCN1CCOC2c3cc(O)ccc3OCC21.Cl` (stereo not drawn) [S(+)-PD 128,907 hydrochloride], the cell number is 104. As for `CC1=C(C)C(=O)C(CCC(C)(O)CCCC(C)CCCC(C)CCCC(C)C)=C(C)C1=O` (racemic), the cell number was 104. `CN1CC(CO)C=C2c3cccc4[nH]cc(c34)CC21` (centres undefined) [Lysergol] displayed a cell number of 106. The result for `O=C1NC(=O)c2c1c1c3ccccc3[nH]c1c1[nH]c3ccccc3c21` reads 126; that for `CCN1CC2(C)CCC(O)C34C5CC6C(OC)CC(O)(C(CC23)C14)C5C6O` (centres undefined) [Karakoline], 99.5 ± 1.5.

As to `Cc1cc(C(=O)CN2CCCC2)c(C)n1-c1ccc(F)cc1`, the cell number is 102. For `O=C1NC(=O)c2c1c1c3ccccc3n3c1c1c2c2ccccc2n1C1CCC3O1`, the cell number is 74.9 and 76.9.

`Cl.O=C(OC1CCN(CCCl)CC1)C(c1ccccc1)c1ccccc1` [4-Diphenylacetoxy-N-(2-chloroethyl)piperidine hydrochloride] gave a cell number of 94.9. The molecule `CN1Cc2c(ccc3c2OCO3)C2C(O)Cc3cc4c(cc3C21)OCO4` (single isomer, unassigned; (+)) [(+)-Chelidonine] displayed a cell number of 7.56. Molecule `CN1CCC2(CCN3CCc4c(oc5ccccc45)C3C2)N(C)C1=O.Cl` (centres undefined) displayed a cell number of 91. Regarding `CC(C)C1(NC(=O)C2C=C3c4cccc5[nH]cc(c45)CC3N(C)C2)OC2(O)C3CCCN3C(=O)C(Cc3ccccc3)N2C1=O` (centres undefined) [Ergocristine], the cell number amounted to 109. Then `CC(CCc1ccccc1)NC(C)C(O)c1ccc(O)cc1.Cl` (centres undefined) [Buphenine.HCl], with 104; and `OC1CN2CCCC(O)C2C1O` (centres undefined) [Swainsonine], with 98.6.

The values are drawn from the supplement of paper PMC7156485.
